# According to PubChem BioAssay:
# Several values for one entry are separate records, joined by “and”; a condition that tells them apart may be missing. Equal values may be shown once. Inconclusive results are not listed. Activity calls are given as the source filed them.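 Rule for the calls, unless noted: active = normalized viability below 100% at a tested concentration; inactive = the rest.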
# Tests used:
# [1] = viability loss in pontine glioma line – cell-based, SU-DIPG-XXV, MIPE5.0, CellTiter-Glo, qHTS, dose response (AID 1347065; cut-off not given, nearly all actives have AC50 up to about 26 µM;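 note: cells exposed to compound for 48 hours before ATP readout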); settings: CellTiter-Glo ATP luminescence
# [2] = SU-DIPG-VI glioma cell viability, MIPE4.0 library, CellTiter-Glo luminescence, qHTS (AID 1347066; cut-off not given, nearly all actives have AC50 up to about 30 µM;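 note: cells exposed to compound for 48 hours before readout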); settings: CellTiter-Glo ATP luminescence
# [3] = JHH-DIPG-1 glioma cell viability, MIPE5.0 library, CellTiter-Glo luminescence, qHTS (AID 1347067; cut-off not given, nearly all actives have AC50 up to about 26 µM;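 note: cells exposed to compound for 48 hours before readout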); settings: JHH-DIPG-1 glioma viability, CellTiter-Glo ATP luminescence
# [4] = SU-DIPG-XXV glioma cell viability, MIPE5.0 library, qHTS (AID 1347068; cut-off not given, nearly all actives have IC50 up to about 30 µM)
# [5] = phospholipid biosynthesis inhibitors in animal cells, primary screen, cell-based, LOPAC library, screen 4 (AID 1347384; call rule not given here); settings: phospholipid biosynthesis inhibition screen, at 10 µM
# [6] = survival rescue of mitochondrial mutant cells in low glucose, primary screen, MELAS cybrids, Rieske KO mouse fibroblasts, CellTiter-Glo (AID 1508586;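 active = mean z-score across replicates of 1.96 or higher in either the MELAS or the Rieske mutant cell line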;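 note: z relative to plate mean and SD of compound and empty wells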)
# [7] = molecular target: NAD(+) hydrolase SARM1 (Homo sapiens) (UniProt Q6SZW1); test: SARM1 TIR NADase inhibitors, cell lysate, NAD-Glo luminescence (AID 1508614;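 active = compound whose remaining NAD level is above about 45 nM, limit read from the data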;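 note: higher remaining NAD means stronger inhibition of SARM1 NADase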); settings: SAM-TIR HEK293T lysate NADase, at 1 µM, stronger effect = higher value
# NAD(+) hydrolase SARM1 (Homo sapiens), sequence (Q6SZW1 whole entry, looked up, the tested form may be a part): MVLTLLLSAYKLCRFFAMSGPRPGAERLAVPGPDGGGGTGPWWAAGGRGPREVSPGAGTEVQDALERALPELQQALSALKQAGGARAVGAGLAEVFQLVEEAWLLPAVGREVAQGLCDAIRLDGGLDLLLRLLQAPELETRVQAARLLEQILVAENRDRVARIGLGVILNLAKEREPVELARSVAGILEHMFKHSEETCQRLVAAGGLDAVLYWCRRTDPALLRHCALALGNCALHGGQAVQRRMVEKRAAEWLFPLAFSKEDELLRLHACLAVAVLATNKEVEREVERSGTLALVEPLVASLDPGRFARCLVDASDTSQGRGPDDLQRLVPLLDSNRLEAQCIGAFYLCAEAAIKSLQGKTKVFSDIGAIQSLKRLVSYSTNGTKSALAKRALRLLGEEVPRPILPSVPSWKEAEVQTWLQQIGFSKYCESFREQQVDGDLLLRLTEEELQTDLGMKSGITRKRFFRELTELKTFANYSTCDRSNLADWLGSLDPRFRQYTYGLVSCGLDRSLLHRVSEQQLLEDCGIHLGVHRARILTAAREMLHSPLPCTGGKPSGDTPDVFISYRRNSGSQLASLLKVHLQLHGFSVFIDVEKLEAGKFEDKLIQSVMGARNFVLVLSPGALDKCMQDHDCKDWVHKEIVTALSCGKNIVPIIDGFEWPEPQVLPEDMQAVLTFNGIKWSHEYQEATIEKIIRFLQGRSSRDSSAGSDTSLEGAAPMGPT
# [8] = molecular target: Mitogen-activated protein kinase 7 (Homo sapiens) (UniProt Q13164); test: ERK5 transactivation activators in reporter cells, primary screen, cell-based, HTS (AID 1508626;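 active = luciferase signal above three times the same-plate solvent-only control wells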;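 note: luciferase driven by Gal4-ERK5 fusion binding five Gal4 sites before minimal TATA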); settings: HeLa Gal4-ERK5 transactivation, 18 h, at 5 µM, stronger effect = higher value
# Mitogen-activated protein kinase 7 (Homo sapiens), sequence (Q13164 whole entry, looked up, the tested form may be a part): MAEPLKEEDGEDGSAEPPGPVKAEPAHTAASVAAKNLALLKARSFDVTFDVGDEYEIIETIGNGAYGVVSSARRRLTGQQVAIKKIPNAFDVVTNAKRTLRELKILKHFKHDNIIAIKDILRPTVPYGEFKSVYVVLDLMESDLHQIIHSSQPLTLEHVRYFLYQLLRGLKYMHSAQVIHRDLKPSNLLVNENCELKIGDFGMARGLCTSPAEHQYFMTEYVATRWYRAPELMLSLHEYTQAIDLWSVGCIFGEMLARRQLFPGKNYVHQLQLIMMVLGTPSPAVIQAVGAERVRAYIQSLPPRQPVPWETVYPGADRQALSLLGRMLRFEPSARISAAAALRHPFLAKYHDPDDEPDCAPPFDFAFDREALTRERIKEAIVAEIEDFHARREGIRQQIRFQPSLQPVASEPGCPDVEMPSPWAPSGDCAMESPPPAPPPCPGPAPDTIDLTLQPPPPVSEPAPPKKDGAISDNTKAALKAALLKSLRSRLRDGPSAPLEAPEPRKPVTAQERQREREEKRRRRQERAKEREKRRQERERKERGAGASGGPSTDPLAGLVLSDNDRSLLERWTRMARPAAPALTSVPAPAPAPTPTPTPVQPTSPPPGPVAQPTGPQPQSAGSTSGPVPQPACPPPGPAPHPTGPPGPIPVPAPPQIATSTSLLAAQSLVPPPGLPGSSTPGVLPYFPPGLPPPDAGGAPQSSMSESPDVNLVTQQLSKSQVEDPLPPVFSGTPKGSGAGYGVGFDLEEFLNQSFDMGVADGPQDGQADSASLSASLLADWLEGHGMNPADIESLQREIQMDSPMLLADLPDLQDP
# [9] = viability rescue of complex I mutant cybrids, primary screen, cell-based, galactose medium, ATP luminescence (AID 1645843;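 active = z-score of at least 1.8 in each of two replicates, scored against plate mean and spread of sample wells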;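 note: positive z means more ATP and so rescue of galactose-driven cybrid death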); settings: complex I mutant cybrid cells, 72 h, stronger effect = higher value
# [10] = ovarian cancer cell viability with rucaparib, profiling panel, oncology-focused library, rucaparib conditional (AID 1508598); settings: patient-derived ovarian cancer cells, CellTiter-Glo viability, 144 h, stronger effect = lower value
# [11] = LFS_MB_P medulloblastoma growth inhibition, cell-based, chromothripsis tumors, cisplatin or BGB combos (AID 1671449; in the data active = inhibition above about 80%;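 note: cells exposed for 96 hours; 0% = vehicle DMSO and 100% = killing by high DMSO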); settings: LFS_MB_P medulloblastoma cells
# [12] = HDN33 neuroblastoma growth inhibition, cell-based, chromothripsis tumors, cisplatin or BGB combos (AID 1671450; in the data active = inhibition above about 80%;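 note: cells exposed to compound for four days; 0% = vehicle DMSO and 100% = cell killing by high DMSO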); settings: HDN33 neuroblastoma cells, stronger effect = higher value
# [13] = ICB984 medulloblastoma cell growth inhibition, synergistic combos for chromothripsis tumors, cisplatin or BGB combos (AID 1671451; call rule not given here;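 note: cells exposed for 96 hours before readout; 0% = vehicle DMSO and 100% = killing by high DMSO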); settings: ICB984 medulloblastoma cells, drug combinations, stronger effect = higher value
# [14] = LFS_MB_1R medulloblastoma cell growth inhibition, synergistic combos for chromothripsis tumors, cisplatin or BGB combos (AID 1671452; in the data active = inhibition above about 80%;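 note: cells exposed for 96 hours before readout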); settings: LFS_MB_1R medulloblastoma cells, stronger effect = higher value
# [15] = HTB85 osteosarcoma cell growth inhibition, synergistic combos for chromothripsis tumors, BGB or cisplatin IC20 combos (AID 1671453; in the data active = inhibition above about 80%;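 note: cells exposed for 96 hours before readout; 0% = vehicle DMSO and 100% = high DMSO killing control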); settings: HTB85 osteosarcoma cells, drug combinations, stronger effect = higher value
# [16] = CRL2098 osteosarcoma cell growth inhibition, synergistic combos for chromothripsis tumors, BGB or cisplatin IC20 combos (AID 1671454; in the data active = inhibition above about 80%;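 note: cells exposed for 96 h before readout; 0% = vehicle DMSO and 100% = killing by high DMSO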); settings: CRL2098 osteosarcoma cells, drug combinations, stronger effect = higher value
# [17] = HD-MB03 medulloblastoma cell growth inhibition, synergistic combos for chromothripsis tumors, BGB or cisplatin IC20 combos (AID 1671455; in the data active = inhibition above about 83%;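 note: 0% = vehicle DMSO and 100% = high DMSO as cytotoxic control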); settings: HD-MB03 medulloblastoma cells, stronger effect = higher value
# [18] = MELAS cybrid survival, CellTiter-Glo 48 h, stronger effect = higher value
# [19] = Rieske KO mouse fibroblast survival, CellTiter-Glo 72 h
# [20] = measured here: combination with BGB IC40, at 0.05 µM
smiles,measurement,setting,value
NC(=O)c1ncn([C@@H]2O[C@H](CO)[C@@H](O)[C@H]2O)n1,outcome,[1],inactive
same,outcome,[2],inactive
same,outcome,[3],inactive
same,outcome,[4],inactive
same,outcome,[5],inactive
same,z-score,[6]; [18],-1.67 (inactive) and -1.08 (inactive)
same,z-score,[6]; [19],-1.02 and -1.08
same,remaining NAD,[7],10 nM (inactive)
same,luciferase signal,[8],36 AU (inactive)
same,z-score,[9],0.88 (inactive) and 1.56 (inactive)
Cc1nc2ccc(CN(C)c3ccc(C(=O)N[C@@H](CCC(=O)O)C(=O)O)s3)cc2c(=O)[nH]1,outcome,[1],inactive
same,outcome,[2],inactive
same,outcome,[3],inactive
same,outcome,[4],inactive
same,z-score,[6]; [18],-0.789 (inactive)
same,z-score,[6]; [19],-1.02
same,viability,"[10]; at 0.000305 µM, OCI-C5x cells, with rucaparib 10 µM, 100% = cells with rucaparib alone",114% (inactive)
same,viability,"[10]; at 0.000305 µM, OCI-C5x cells, without rucaparib",92.6% (active)
same,viability,"[10]; at 0.000305 µM, OCI-P5x cells, with rucaparib 20 µM, 100% = cells with rucaparib alone",107% (inactive)
same,viability,"[10]; at 0.000305 µM, OCI-P5x cells, without rucaparib",104% (inactive)
same,viability,"[10]; at 0.00122 µM, OCI-C5x cells, with rucaparib 10 µM, 100% = cells with rucaparib alone",115% (inactive)
same,viability,"[10]; at 0.00122 µM, OCI-C5x cells, without rucaparib",84.6% (active)
same,viability,"[10]; at 0.00122 µM, OCI-P5x cells, with rucaparib 20 µM, 100% = cells with rucaparib alone",108% (inactive)
same,viability,"[10]; at 0.00122 µM, OCI-P5x cells, without rucaparib",106% (inactive)
same,viability,"[10]; at 0.00488 µM, OCI-C5x cells, with rucaparib 10 µM, 100% = cells with rucaparib alone",72.8% (active)
same,viability,"[10]; at 0.00488 µM, OCI-C5x cells, without rucaparib",55.7% (active)
same,viability,"[10]; at 0.00488 µM, OCI-P5x cells, with rucaparib 20 µM, 100% = cells with rucaparib alone",114% (inactive)
same,viability,"[10]; at 0.00488 µM, OCI-P5x cells, without rucaparib",109% (inactive)
same,viability,"[10]; at 0.0195 µM, OCI-C5x cells, with rucaparib 10 µM, 100% = cells with rucaparib alone",19.2% (active)
same,viability,"[10]; at 0.0195 µM, OCI-C5x cells, without rucaparib",17.1% (active)
same,viability,"[10]; at 0.0195 µM, OCI-P5x cells, with rucaparib 20 µM, 100% = cells with rucaparib alone",116% (inactive)
same,viability,"[10]; at 0.0195 µM, OCI-P5x cells, without rucaparib",110% (inactive)
same,viability,"[10]; at 0.0781 µM, OCI-C5x cells, with rucaparib 10 µM, 100% = cells with rucaparib alone",16.3% (active)
same,viability,"[10]; at 0.0781 µM, OCI-C5x cells, without rucaparib",17.6% (active)
same,viability,"[10]; at 0.0781 µM, OCI-P5x cells, with rucaparib 20 µM, 100% = cells with rucaparib alone",118% (inactive)
same,viability,"[10]; at 0.0781 µM, OCI-P5x cells, without rucaparib",111% (inactive)
same,viability,"[10]; at 0.313 µM, OCI-C5x cells, with rucaparib 10 µM, 100% = cells with rucaparib alone",15.6% (active)
same,viability,"[10]; at 0.313 µM, OCI-C5x cells, without rucaparib",19.3% (active)
same,viability,"[10]; at 0.313 µM, OCI-P5x cells, with rucaparib 20 µM, 100% = cells with rucaparib alone",119% (inactive)
same,viability,"[10]; at 0.313 µM, OCI-P5x cells, without rucaparib",111% (inactive)
same,viability,"[10]; at 1.25 µM, OCI-C5x cells, with rucaparib 10 µM, 100% = cells with rucaparib alone",14.5% (active)
same,viability,"[10]; at 1.25 µM, OCI-C5x cells, without rucaparib",17.5% (active)
same,viability,"[10]; at 1.25 µM, OCI-P5x cells, with rucaparib 20 µM, 100% = cells with rucaparib alone",111% (inactive)
same,viability,"[10]; at 1.25 µM, OCI-P5x cells, without rucaparib",116% (inactive)
same,viability,"[10]; at 5 µM, OCI-C5x cells, with rucaparib 10 µM, 100% = cells with rucaparib alone",16.1% (active)
same,viability,"[10]; at 5 µM, OCI-C5x cells, without rucaparib",19.3% (active)
same,viability,"[10]; at 5 µM, OCI-P5x cells, with rucaparib 20 µM, 100% = cells with rucaparib alone",124% (inactive)
same,viability,"[10]; at 5 µM, OCI-P5x cells, without rucaparib",113% (inactive)
same,inhibition,"[11]; at 0.5 µM, stronger effect = higher value",-8.68% (inactive)
same,inhibition,"[11]; measured here: combination with BGB IC20, at 0.005 µM",-6.5%
same,inhibition,"[11]; measured here: combination with BGB IC40, at 0.005 µM",-33.6%
same,inhibition,[11]; [20],2.07%
same,inhibition,"[11]; measured here: combination with cisplatin, at 0.5 µM, stronger effect = higher value",-25.4%
same,inhibition,"[11]; measured here: combination with cisplatin, at 5 µM, stronger effect = higher value",-36.4%
same,inhibition,"[12]; BGB combo, at 5 µM",77.1%
same,inhibition,[12]; at 0.5 µM,77.4% (inactive)
same,inhibition,"[12]; cisplatin combo, at 5 µM",75.6%
same,inhibition,"[12]; measured here: with BGB IC20 combination, at 0.5 µM",75.7%
same,inhibition,"[12]; measured here: with cisplatin IC20 combination, at 0.5 µM",73.8%
same,inhibition,"[12]; single agent, at 5 µM",82.5%
same,inhibition,"[13]; BGB IC20 combo, at 0.005 µM",-19.7%
same,inhibition,"[13]; BGB IC40 combo, at 0.005 µM",-58.4%
same,inhibition,"[13]; BGB IC40 combo, at 0.05 µM",-47.3%
same,inhibition,[13]; at 0.5 µM,-21.4% (inactive)
same,inhibition,"[13]; cisplatin combo, at 0.05 µM",-53.1%
same,inhibition,"[13]; cisplatin combo, at 0.5 µM",-23.4%
same,inhibition,"[13]; cisplatin combo, at 5 µM",-41.1%
same,inhibition,"[13]; measured here: 5 uM single agent, at 5 µM",-8.4%
same,inhibition,[14]; at 0.5 µM,-22.3% (inactive)
same,inhibition,[14]; [20],-24.2%
same,inhibition,"[14]; measured here: combination with cisplatin, at 0.5 µM",-26.4%
same,inhibition,"[14]; measured here: combination with cisplatin, at 5 µM",-6.83%
same,inhibition,[15]; at 0.5 µM,-11% (inactive)
same,inhibition,"[15]; measured here: with BGB IC20, at 0.5 µM",-19.6%
same,inhibition,"[15]; measured here: with BGB IC20, at 5 µM",-9.72%
same,inhibition,"[15]; measured here: with cisplatin IC20, at 0.5 µM",-17.6%
same,inhibition,"[15]; measured here: with cisplatin IC20, at 5 µM",2.95%
same,inhibition,"[15]; single agent, at 5 µM",10.6%
same,inhibition,[16]; at 0.5 µM,54.5% (inactive)
same,inhibition,"[16]; measured here: combination with BGB at IC20, at 0.5 µM",35.1%
same,inhibition,"[16]; measured here: combination with cisplatin at IC20, at 0.5 µM",62.3%
same,inhibition,[17]; at 0.5 µM,78.5% (inactive)
same,inhibition,"[17]; measured here: combo with BGB at IC20, at 0.5 µM",71.9%
same,inhibition,"[17]; measured here: combo with cisplatin at IC20, at 0.5 µM",79.7%
